The panel holds about 79,000 compounds, 15% with a hit somewhere; the sample as a whole holds those more often. Values without a mark were called inactive. Calls of active or inactive are those of the source. Cut-off read from the data, not from the text of the source: active = growth inhibition above about 70%; inactive = the rest.

Assay [1] can be described thus: NCI Yeast Anticancer Drug Screen. Data for the rad50 strain (AID 155).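 Note: 0% = growth of vehicle-only cultures of the same strain.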 The following applies: S. cerevisiae rad50 strain growth inhibition; at 50.0 µM; active compounds read high. The method, boiled down: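 Inhibition values express reduced yeast growth in compound-treated cultures relative to vehicle-treated controls.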
Assay [2] can be described thus: NCI Yeast Anticancer Drug Screen. Data for the mec2-1 strain (AID 157). The following applies: S. cerevisiae mec2-1 strain, at 50.0 µM, active compounds read high. Summed up:
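Test agents were screened against the mec2-1 yeast strain, with defined DNA repair or cell cycle alteration. Growth was scored as inhibition against vehicle-only controls.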

The nature of assay [3]: NCI Yeast Anticancer Drug Screen. Data for the sgs1 mgt1 strain (AID 161).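 Note: 0% = growth of cultures given vehicle only.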 The note with it: S. cerevisiae sgs1 mgt1 strain, at 50.0 µM, active compounds read high. The method, boiled down:
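Genetically altered yeast, compound exposure, growth inhibition relative to vehicle.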

The nature of assay [4]: NCI Yeast Anticancer Drug Screen. Data for the cln2 rad14 strain (AID 165).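 Note: 0% = growth equal to vehicle treated cultures.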 The following applies: S. cerevisiae cln2 rad14 strain, at 50.0 µM, active compounds read high. The method, boiled down: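 Growth of compound-exposed yeast (cln2 rad14 genotype) measured and expressed as inhibition relative to vehicle.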
Assay [5] can be described thus: NCI Yeast Anticancer Drug Screen. Data for the bub3 strain (AID 167). The note with it: S. cerevisiae bub3 mutant strain, at 50.0 µM, active compounds read high. The method, boiled down:
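Steps: expose the mutant yeast strain to compound; grow alongside vehicle-treated cultures; measure growth; express inhibition against the vehicle cultures.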

The nature of assay [6]: NCI Yeast Anticancer Drug Screen. Data for the mlh1 rad18 strain (AID 175). The following applies: S. cerevisiae mlh1 rad18 strain growth inhibition; at 50.0 µM; active compounds read high. Summed up: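 In this whole-cell yeast screen, a strain with altered DNA damage repair is challenged with compound, and its growth is measured against matched vehicle-treated controls.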

As for `COC(=O)CCCC1(CCCC(=O)OC)CCCCCCCCC(CCCC(=O)OC)(CCCC(=O)OC)C(=O)C1=O`, the growth inhibition in assay [1] is 21.8%; in assay [2] it was 36.9%; in assay [3], 37.2%; in assay [4], 45.5%; in assay [5], 35.8%; in assay [6], 47.6%.

As to `NC(=O)C(O)C(O)CO` (centres undefined), the growth inhibition in assay [1] is -8.8%; in assay [2], -9.35%; in assay [3], -15.2%; in assay [4] it was 7.2%; in assay [5], -8.8%; in assay [6] it was -5.25%.

As to `CC(SC(=S)SC(C)C(=O)O)C(=O)O` (centres undefined), the growth inhibition in assay [1] is 6%; in assay [2], 15.3%; in assay [3], 22.3%; in assay [4], 44%; in assay [5], -6.1%; in assay [6], 15.3%.

As to `CC1c2c(ccc3c2CCC=C3)CCC1CC1=CCCc2ccc3ccccc3c21` (centres undefined), the growth inhibition was 6.7% in assay [1]; -1.6% in assay [2]; 1.1% in assay [3]; -13.3% in assay [4]; 0.1% in assay [5]; 9.85% in assay [6].

As to `O=C(/C=C/c1ccccc1)NC(=S)Nc1ccc(F)c([N+](=O)[O-])c1`, the growth inhibition is 7.6% in assay [1]; 6.05% in assay [2]; 7.85% in assay [3]; 12.7% in assay [4]; 21.6% in assay [5]; 12.2% in assay [6].

In the case of `CCCNc1ccc2c(c1)C(=O)c1ccccc1-2`, the growth inhibition in assay [1] is -3.5%; in assay [2], -1.1%; in assay [3], -0.15%; in assay [4], -6.2%; in assay [5] it was -0.65%; in assay [6], -1.8%.

Take `[O-]/[N+](=C\c1cccc(O)c1)c1ccccc1`: the growth inhibition in assay [1] is -1.75%; in assay [2], 16.4%; in assay [3], 11.8%; in assay [4], -21.2%; in assay [5], -5.5%; in assay [6] it was 15%.

On to `COC(=O)CC1(O)C=CC(=O)c2ccccc21` (centres undefined), for which the growth inhibition in assay [1] was 2.35%; in assay [2], -6.65%; in assay [3], -3.8%; in assay [4] it was -25.9%; in assay [5] it was 44%; in assay [6] it was -5.7%.

Turning to `CCOC(=O)CC1(CC(=O)OCC)OCCO1`, the growth inhibition in assay [1] was -6.2%; in assay [2], 7.1%; in assay [3], -2.05%; in assay [4] it was -4.15%; in assay [5], -28.8%; in assay [6] it was -26.2%.

In the case of `Nc1ccccc1Br`, the growth inhibition in assay [1] is 29.6%; in assay [2], 34.5%; in assay [3] it was 21.4%; in assay [4], -31%; in assay [5], 12.2%; in assay [6] it was 20.6%.

Turning to `C=C1CCCC2OC(OC)CCC12` (centres undefined), the growth inhibition is -23.4% in assay [1]; -10.8% in assay [2]; -6.5% in assay [3]; 0.75% in assay [4]; -21.9% in assay [5]; -10.6% in assay [6].

As for `CCOc1ccc(NC(=O)CC2SC(=Nc3ccc(C)cc3)NC2=O)cc1` (centres undefined), the growth inhibition in assay [1] is -12.7%; in assay [2], -38.5%; in assay [3] it was -5.3%; in assay [4], 4.35%; in assay [5], -31.9%; in assay [6], -38%.

For the compound `OC(c1ccccc1)C1CC2C=CC1C2` (centres undefined), the growth inhibition in assay [1] was 10.4%; in assay [2] it was 3.9%; in assay [3], 3.75%; in assay [4], 3.05%; in assay [5], -2.05%; in assay [6], 2.6%.

In the case of `N#Cc1c(F)cccc1N1CCSCC1`, the growth inhibition in assay [1] was 3.5%; in assay [2], -17.8%; in assay [3] it was 14.3%; in assay [4], 25.4%; in assay [5] it was 11.5%; in assay [6] it was -0.55%.

Turning to `C=CCCCCCCCCC(=O)NCc1cccnc1`, the growth inhibition in assay [1] is 24.4%; in assay [2], 9.15%; in assay [3], 29.6%; in assay [4], 20.1%; in assay [5], 6.8%; in assay [6], 64%.

Take `COc1ccc2nccc(/C=C/CC3CCN(C(C)=O)CC3)c2c1`: the growth inhibition in assay [1] is 31.8%; in assay [2], 29.4%; in assay [3] it was 88.2% (active); in assay [4] it was 45.6%; in assay [5] it was 31.6%; in assay [6], 74.8% (active).

For the compound `O=C(O)CCS.[Cu+2]`, the growth inhibition in assay [1] is -11.8%; in assay [2], -25.3%; in assay [3] it was -9.05%; in assay [4], -10.7%; in assay [5], -29.9%; in assay [6], -14.8%.

As for `NC(=O)Nc1ccc(Cc2ccc(NC(N)=O)cc2)cc1`, the growth inhibition in assay [1] is -15.4%; in assay [2] it was -26.8%; in assay [3] it was 10.7%; in assay [4] it was 10.8%; in assay [5] it was 12.9%; in assay [6], 12.3%.

Turning to `N=C(N)N1CCC(N2CCOCC2)CC1`, the growth inhibition was 14.7% in assay [1]; -18.4% in assay [2]; -12.6% in assay [3]; -24.4% in assay [4]; 4.75% in assay [5]; -52.5% in assay [6].
